Sampled rows, rich in hits. Any-hit rate of the full collection: about 6.1%.
D3 ag – qHTS of D3 Dopamine Receptor Agonist: qHTS; D(3) dopamine receptor (Homo sapiens), P35462; D3R DiscoveRx beta-arrestin cells, luminescence, 90 min; max activation, %; AID 652048, 2013; 410,000 tested, 0.58% active; in the data active means max activation above about 30%; further: 0% is about no effect
Target sequence (P35462 whole entry, looked up): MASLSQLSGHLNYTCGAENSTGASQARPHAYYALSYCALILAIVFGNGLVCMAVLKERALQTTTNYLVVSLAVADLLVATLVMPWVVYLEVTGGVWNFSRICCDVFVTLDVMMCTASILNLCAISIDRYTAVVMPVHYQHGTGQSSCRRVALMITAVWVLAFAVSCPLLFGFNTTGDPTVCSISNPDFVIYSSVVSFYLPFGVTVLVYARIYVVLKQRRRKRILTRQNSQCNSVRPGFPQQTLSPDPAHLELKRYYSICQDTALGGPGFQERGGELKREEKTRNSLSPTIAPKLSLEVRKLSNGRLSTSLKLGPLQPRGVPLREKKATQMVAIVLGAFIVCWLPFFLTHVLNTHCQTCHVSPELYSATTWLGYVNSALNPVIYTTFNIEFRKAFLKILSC
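Cells at 1500/well, incubated overnight, then treated with pinned compounds (dopamine as control) for 90 min at 37 degrees C. DiscoveRx reagent added for 30 - 60 minutes at room temperature; luminescence read.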
D3 antag – qHTS of D3 Dopamine Receptor Antagonist: qHTS | D(3) dopamine receptor (Homo sapiens), P35462 | D3R cells, DiscoveRx beta-arrestin luminescence, antagonist mode; hits give low values | max response, negative = inhibition, % | 360,000 tested, 2.5% active | AID 652054, 2013; in the data active means max response below about -50%; inconclusive means no clear call, values can overlap the other calls; further: on the % scale 0 is the no-effect control and ±100 the full control effect
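Cells expressing the human receptor were seeded at 1500 cells/well, incubated overnight at 37 degrees C in 5% CO2, then exposed to library compounds with dopamine controls for 90 minutes at 37 degrees C before luminescent detection.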
D1 antag – Antagonist of Human D 1 Dopamine Receptor: qHTS; D(1A) dopamine receptor (Homo sapiens), P21728; HEK293 TREx D1 cells, calcium flux, dopamine EC80; hits give low values; activity change, negative = inhibition, % at 10 µM; 360,000 tested, 3.2% active; in the data active means activity change below about -30%; further: on the % scale 0 is the no-effect control and ±100 the full control effect
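Compound effects on dopamine-evoked calcium signalling were measured in tetracycline-induced HEK293 Trex D1 cells. Dopamine at EC80 followed a 180 s compound pre-read, and fluorescence was tracked kinetically for 180 s more.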
ERG-DNA inh – qHTS for Small Molecule Inhibitors of the ERG Ets/DNA interaction. fluorescence polarization, His-ERG Ets domain / labelled DNA. 370,000 tested, 0.028% active. Potency, µM (highest dose often 76.9 µM), for inactives: at the highest dose FP activity, negative = inhibition, actives largely listed as inhibitors. AID 624246, 2012; active means well fitted inhibition curve with a large enough effect in the polarisation, with a control signal flat; inconclusive means small, poorly fitted or top-dose-only effect, or effect the other way, or a change in a side signal; inactive means no such curve, though single readings can be large or run the other way; the % refers to the polarisation;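 further: polarization taken with two DNA probes labelled with fluorescein and Texas red; potency means the concentration at half of the fitted maximal effect; % of control where 0% means no effect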
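His-tagged ERG Ets domain (1 uM in the protein solution; 300mM KCl, 50mM Tris-HCl, 1mM EDTA, 1mM DTT, pH 7.5) received compound, then a probe mix of 5 nM fluorescein-DNA and 100nM Texas-615-DNA. Fluorescence polarization was read for both dyes.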
D1 agonist – Allosteric Agonists of the Human D1 Dopamine Receptor: qHTS; D(1A) dopamine receptor (Homo sapiens), P21728; HEK293 T-REx D1 cells, calcium flux, agonist mode; activation, % at 2 µM; 360,000 tested, 1% active; in the data active means activation above about 30%; further: 0% is about no effect
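Inducible HEK293 T-REx D1 cells, force-coupled to calcium signalling, were plated at 4000 cells/well with tetracycline and held overnight at 30 C. After no-wash calcium dye loading, compound-evoked calcium rise over 180 s flagged agonists.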
D1 potentiator – Potentiators of Human D1 Dopamine Receptor: qHTS | HEK293 TREx D1 cells, calcium flux, dopamine EC20 potentiation | potentiation, % at 10 µM | 360,000 tested, 0.036% active; in the data active means potentiation above about 30%; further: 0% is about no effect
The depositor's hits bear a star; ? = inconclusive; nt = not tested or not shown.

SMILES	D3 ag	D3 antag	D1 antag	ERG-DNA inh	D1 agonist	D1 potentiator
Cc1nn(Cc2c(Cl)cccc2Cl)c(Cl)c1C(=O)O	0.0	-0.5	-1.4	3.0%	1.6	-1.8
FC(F)(F)c1ccc2c(c1)nnn2C1CCN(Cc2nnnn2Cc2ccccc2)CC1	0.0	?	-42.3*	6.0%	2.8	-5.7
CCN1CCN(C(=O)COc2ccc(S(=O)(=O)N3CCOCC3)cc2C)CC1	4.6	12.4	-1.3	-3.8%	19.5	nt
Clc1ccc(N2CCN(Cc3ccccc3Cl)CC2)cc1	-23.6	-21.6	7.1	-18.2%	1.7	4.4
COc1nc2ccccc2nc1N1CCN(C)CC1	-1.5	-83.4*	-19.8	-3.2%	2.0	-3.8
c1ccc(C(OCCN2CCNCC2)c2ccccc2)cc1	-0.7	-67.8*	9.0	0.8%	5.7	-1.4
O=[N+]([O-])c1ccc(N2CCCC2)c2ccncc12	-1.4	6.7	-6.4	-1.0%	4.7	-2.3
CN1CCCC(C(=O)c2ccccc2)C1 (stereo unspecified)	16.3	-21.8	7.6	6.0%	3.6	-7.8
Cc1ccc(-n2c(O)c(/C=N/c3ncc(Br)cc3Br)c(=O)[nH]c2=O)cc1	-3.1	-18.9	4.0	1.1%	0.1	7.6
Cc1ccsc1C(=O)C1CCCN(Cc2cccc(OCCO)c2)C1 (stereo unspecified)	-29.7	?	5.8	-4.3%	7.0	-0.9
O=c1[nH]cc(COCC(F)(F)C(F)(F)C(F)(F)F)c(=O)[nH]1	1.0	-4.2	-12.9	-6.9%	2.4	-6.3
COC(=O)C1=C(c2cccc3c2S(=O)(=O)c2ccccc2-3)C[C@@H]2CC[C@H]1N2C(=O)N1CCc2cc(OC)c(OC)cc2C1	-1.7	0.0	-47.8*	2.6%	3.7	-2.7
Clc1ccccc1CN1CCN(c2cccc3[nH]ccc23)CC1	-8.8	-80.2*	-48.5*	-8.5%	0.1	-2.5
CCN(CC)c1ccc(/C=C2\C(=O)NC(=S)N(c3ccc(OC)cc3OC)C2=O)o1	3.7	-19.4	nt	79.3%	nt	nt
COc1ccc(C(=O)O)cc1OC	2.3	19.4	nt	-3.5%	nt	nt
CCC(=O)OC1(Cc2ccc(CC)cc2)CC(C)N(C)CC1C (stereo unspecified)	-45.4	-56.4*	6.6	-2.5%	2.5	0.6
COc1ccccc1N1CCN(Cc2ccccc2F)CC1	-8.7	-92.2*	-23.0	-3.3%	1.1	-0.7
c1ccc2c(CN3CCCCCCC3)c[nH]c2c1	-4.8	-1.5	-16.0	-16.1%	3.3	-6.2
Cc1ccc(Cn2nnnc2CN2CCC(n3nnc4cc(C)ccc43)CC2)cc1	-1.8	-9.5	-28.0	-11.6%	0.3	-4.2
CCCCNC(C)Cc1ccccc1 (stereo unspecified)	-67.9	-50.8*	nt	3.8%	nt	nt
CN(C)CCc1c[nH]c2ccc(O)cc12	-1.5	nt	nt	nt	nt	nt
COc1ccccc1N1CCN(Cc2cccc(OC)c2O)CC1	-10.3	-101.4*	-20.5	3.1%	2.0	-6.2
NC(Cc1nc2ccccc2[nH]1)c1ccc(Cl)cc1 (stereo unspecified)	-7.2	0.8	-15.7	0.5%	8.0	-8.3
CN1CCC23c4c5ccc(O)c4O[C@@H]2[C@H](O)C=CC3C1C5 (stereo partly specified)	-0.4	-24.4	nt	1.6%	nt	nt
Clc1cccc(N2Cc3ccccc3-n3nncc3C2)c1	-0.7	11.0	nt	nt	nt	nt
Cc1ccsc1C(=O)C1CCCN(Cc2ccc(-n3cccn3)cc2)C1 (stereo unspecified)	-13.9	-62.7*	-0.8	4.0%	2.2	-2.5
CN1Cc2cccnc2N(C)Cc2cc(Cl)ccc21	-0.8	-4.1	13.7	-2.5%	5.7	-5.2
CCN(CC)CCC(=O)O[C@H]1CC[C@]2(C)C3CC[C@@]4(C)C(CC[C@]4(C)O)C3CC[C@H]2C1 (stereo partly specified)	-15.3	-21.6	nt	3.1%	nt	nt
Cc1ccsc1C(=O)C1CCCN(Cc2cccc(-n3cccn3)c2)C1 (stereo unspecified)	-32.5	-79.9*	3.5	13.8%	12.8	2.8
